Usually inhibition stands for the change of the read-out against control, counted positive when it falls.

Among all 370,000 compounds or so, about 2,600 (0.7%) were called active. This is one part of a sample in which actives are shown more often than they occur. Unmarked numbers belong to inactive results.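 How the source made its calls: active means inhibition above a cutoff: mean of compounds within the control limits plus 3 SD of those (cut at about 17% in these data); inactive means the rest.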

The target in the assay is Sialate O-acetylesterase (Homo sapiens) (UniProt Q9HAT2). Nature of the assay: human SIAE inhibitors, primary screen, biochemical, fluorescence polarization, FP-Rh probe, 1536-well HTS (AID 1053197).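 Further: 0% = plate median of compound wells and 100% = probe without SIAE protein.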 Conditions: SIAE FP-Rh probe binding, at 9.66 µM, active compounds read high. A general note: Polarisation of emitted light reports the rotation of a fluorescent probe.
Chain of Sialate O-acetylesterase (Homo sapiens) (Q9HAT2 whole entry, looked up): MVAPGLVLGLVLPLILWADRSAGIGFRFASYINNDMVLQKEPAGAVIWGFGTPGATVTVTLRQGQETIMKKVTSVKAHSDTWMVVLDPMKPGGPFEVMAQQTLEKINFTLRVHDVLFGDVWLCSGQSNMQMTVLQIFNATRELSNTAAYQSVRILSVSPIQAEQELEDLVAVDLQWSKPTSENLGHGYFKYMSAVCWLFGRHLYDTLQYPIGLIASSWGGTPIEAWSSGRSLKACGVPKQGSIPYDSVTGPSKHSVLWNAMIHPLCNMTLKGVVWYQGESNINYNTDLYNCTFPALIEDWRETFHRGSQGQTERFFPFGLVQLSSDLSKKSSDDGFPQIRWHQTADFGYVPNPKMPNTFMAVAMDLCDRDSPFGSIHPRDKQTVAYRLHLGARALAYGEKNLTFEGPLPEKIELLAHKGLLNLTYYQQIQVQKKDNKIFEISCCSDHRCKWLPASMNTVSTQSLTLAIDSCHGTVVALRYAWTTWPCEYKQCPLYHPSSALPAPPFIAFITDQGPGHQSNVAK
`Cc1nc2ccc(S(=O)(=O)NC(C(=O)N3CCCCCC3)C(C)C)cc2s1` (stereo unspecified): the inhibition is -3.13%.

For `C/C(N)=C(/C#N)C(=O)COC(=O)C1=NN(c2ccccc2)C(=O)CC1`, the inhibition was 0.03%.

For the compound `CC(=O)Nc1ccc(S(=O)(=O)N2CCCC2C(=O)O)cc1` (stereo unspecified), the inhibition was -4.8%.

As for `Cc1cccc(NC(=O)C[C@H]2CC[C@H]3[C@@H](COc4ccc(NC(=O)Nc5ccccc5)cc4C(=O)N3C)O2)c1`, the inhibition was -1.56%.

Consider `CCOC(=O)N1CCN(C(=O)C[C@H]2C[C@@]3(C(=O)OC)C(=C[C@H](C(C)(C)C)O[C@@H]3C)N(Cc3ccc(Cl)cc3Cl)C2=O)CC1`, for which the inhibition was 4.46%.

For the compound `CCCCC[C@H](C)N1C[C@@H](COCc2ccccc2)Oc2cc(N3CCC[C@@H]3CO)ccc2S1(=O)=O`, the inhibition was 2.79%.

With `CC(C)c1cc(N=O)cc(C(C)C)c1O`, the inhibition is 25.2% (active).

As to `COC(=O)[C@]12C[C@H](CC(=O)N3CCOCC3)C(=O)N(Cc3ccc(Cl)cc3Cl)C1=C[C@H](C(C)C)O[C@@H]2C1CC1`, the inhibition was 7.42%.

On to `COc1ccc(NC(=O)CSc2ccc(-c3ccco3)nn2)c(OC)c1`, for which the inhibition was 4.03%.

In the case of `Nc1cccc(S(=O)(=O)Nc2ccc(SC(F)F)cc2)c1`, the inhibition was -5.85%.

For the compound `CCOC(=O)C1=C(c2ccccc2)O/C(=C(/C(=O)OC)C(F)(F)F)S1`, the inhibition was 36% (active).

For `COc1ccc(-c2cc(C(=O)NC(Cc3c[nH]c4ccccc34)C(=O)O)c(C)o2)cc1OC` (stereo unspecified), the inhibition was 17.2% (active).

`COc1ccc(NS(=O)(=O)c2ccc(N3CCOCC3)c(NC(=O)c3ccccc3Br)c2)cc1`: the inhibition is -4.27%.

On to `COc1cccc(Cn2cc(COC(=O)Nc3ccc(F)cc3)nn2)c1`, for which the inhibition was -7.19%.

`COc1ccc(-n2c(SCC(=O)Nc3ccc4c(c3)OCCO4)nnc2-c2ccc(Cl)cc2)cc1`: the inhibition is 2.64%.

As to `CC(=O)Nc1ccc(/C=N/Nc2ccc(C(=O)c3c(C)cc4ccccn34)cc2[N+](=O)[O-])cc1`, the inhibition is 9.63%.

Turning to `CCOC(=O)c1cccc(NC(=O)CN(C)S(=O)(=O)c2ccc(-c3cocn3)s2)c1`, the inhibition was 2.17%.

For the compound `CCCCn1c(N)c(N(CC(C)C)C(=O)CN(C)S(=O)(=O)c2ccc(F)cc2)c(=O)[nH]c1=O`, the inhibition was 2.93%.

Turning to `COc1ccc(CCNC(=O)C2CCCN(S(=O)(=O)c3ccc(OC)cc3)C2)cc1` (stereo unspecified), the inhibition was -4.52%.

Take `O=C(NC1CCCC1)C1CSCCS(=O)(=O)N1Cc1ccccc1` (stereo unspecified): the inhibition is -3.54%.

Regarding `CCCn1c(O)c(CN2CCCC(C)C2)c(C)c(C#N)c1=O` (stereo unspecified), the inhibition was 43.7% (active).

Take `CCCCNC(=O)C[C@H]1C[C@@]2(C(=O)OC)C(=C[C@H](COCc3ccccc3)O[C@@H]2C)N(Cc2ccc(Cl)cc2Cl)C1=O`: the inhibition was 11.1%.

`CC(CCN1CCC(C(O)(c2ccccc2)c2ccccc2)CC1)Oc1ccc([N+](=O)[O-])cc1Cl` (stereo unspecified): the inhibition is 1.3%.

On to `O=C(Nc1cccc(Cl)c1)OC1CC2CC1[C@H]1CCCCN1[C@H]2Cc1ccccc1` (stereo partly specified), for which the inhibition is -4.13%.

Take `COc1ccccc1-n1c(SCC(=O)O)nc2sc3c(c2c1=O)CCC3`: the inhibition is -0.36%.

Consider `Nn1c(SCC(=O)Nc2ccc(S(N)(=O)=O)cc2)nnc1-c1n[nH]c2c1CCC2`, for which the inhibition is -5.56%.

In the case of `Oc1ccc(CNc2ccccc2O)cc1`, the inhibition was 21.1% (active).

Regarding `C=CCN1[C@H](CC(C)C)COc2cccc(N3CCCC3)c2S1(=O)=O`, the inhibition was 6.71%.

Consider `COc1ccc(-c2nnc(SCC(=O)c3ccc4c(c3)OCCO4)o2)cc1`, for which the inhibition is -8.81%.

`Cc1ccc(NC(=O)[C@H](Cc2ccccc2)NC(=O)CC[C@H]2O[C@@H](n3ccc(=O)[nH]c3=O)[C@H](O)[C@@H]2O)cc1C`: the inhibition is 0.53%.

As for `COc1cccc(C(=O)Nc2cc3c(cc2Br)OCCCO3)c1`, the inhibition is 5.12%.

Consider `O=C(Nc1ccc(Br)cc1)OCCN1C(=O)CCC12CCC(c1ccccc1)CC2` (stereo unspecified), for which the inhibition is 2.49%.

`O=C1CC[C@@]23CCCN2C(=O)CCC[C@H]3[C@H]1Cc1ccccc1`: the inhibition is 4.29%.

Regarding `Nn1c(SCC(=O)Nc2cccc3ccccc23)nnc1-c1cc(-c2ccc(F)cc2)n[nH]1`, the inhibition was -0.5%.

Turning to `O=C1CCCC(O)=C1N=Nc1ccc2ncsc2c1`, the inhibition was 4.95%.

Turning to `C[C@@H]1O[C@@H](OC[C@H]2O[C@@H](Oc3c(-c4ccc(O)cc4)oc4cc(O)cc(O)c4c3=O)[C@H](O)[C@@H](O)[C@@H]2O)[C@H](O)[C@H](O)[C@H]1O`, the inhibition is 19.5% (active).

Turning to `CCOC(=O)[C@]12CCCC3=C1N(CCC3)C(=O)[C@@H](CC(=O)N1CCSCC1)C2`, the inhibition was -3.23%.

As for `COC(=O)c1cc(S(=O)(=O)N2CCN(C(=O)C3CCCO3)CC2)cn1C` (stereo unspecified), the inhibition was -4.53%.

With `COc1cc(/C=C/C(=O)OCC(=O)NCCCc2ccccc2)ccc1O`, the inhibition was 9.1%.

In the case of `C[C@H](C(=O)N(C)c1ccccc1)[C@@H](O)c1ccc(Cl)cc1`, the inhibition was -3.9%.

`COc1cccc(/C=N/Nc2cc(C)nc(-c3ccccc3O)n2)c1O`: the inhibition is 18.5% (active).

Regarding `C#CCCN([C@H](C(=O)OC)C(C)C)S(=O)(=O)c1ccc(F)cc1Br`, the inhibition is 0.24%.

Take `O=C(NNc1c2ccccc2nc2ccccc12)c1cc2ccccc2cc1O`: the inhibition is 49.5% (active).

`Cc1ccc(-n2c(SCC(=O)Nc3ccc(S(=O)(=O)Nc4nccs4)cc3)nnc2-c2ccncc2)cc1`: the inhibition is -12.6%.

In the case of `O=C(NC1CCN(Cc2ccccc2)CC1)c1cc(Br)c(Br)[nH]1`, the inhibition is -7.58%.

Turning to `Cc1cccc(C(=O)N2CCC(c3nc4ccccc4s3)CC2)c1`, the inhibition is 1.7%.

`Cc1ccc(N2C(=O)C3N=NN(CC(=O)N4N=C(c5cccc6ccccc56)CC4c4ccccc4)C3C2=O)cc1` (stereo unspecified): the inhibition is -11.7%.

With `CCN(C(=O)COC(=O)C1CCN(S(=O)(=O)c2ccc(C)c(C)c2)CC1)C1CCS(=O)(=O)C1` (stereo unspecified), the inhibition is 26.2% (active).

Turning to `CC(C)=CCc1ccc(O)c(=O)cc1C(C)C`, the inhibition is 6.87%.

For `O=C(Nn1c(SCc2ccc([N+](=O)[O-])cc2)nc2ccccc2c1=O)c1ccc(F)cc1`, the inhibition was -45.6%.

With `O=C(CSc1nc2c(c(=O)[nH]1)CCCC2)N1CCCCC1`, the inhibition was 1.16%.

Take `O=C(c1ccncc1)N1CC[C@H]2[C@H](CCCN2Cc2ccc(F)cc2)C1`: the inhibition is 2.68%.

As for `O=C(Nc1ccccc1N1CCCC1)c1ccc(F)c(S(=O)(=O)N2CCOCC2)c1`, the inhibition is 20.5% (active).

Consider `COc1ccccc1C(=O)NC1CCCCN(C(C)C)C1=O` (stereo unspecified), for which the inhibition was 0.76%.

In the case of `S=C(Nc1ccc(Br)cc1)NC1CCN(Cc2ccccc2)CC1`, the inhibition was 17.1% (active).

In the case of `O=C(CSc1ccc(-c2ccc(F)cc2)nn1)Nc1ccc2c(c1)OCCO2`, the inhibition is 9.37%.

Consider `Cc1cc2nc3c(=O)[nH]c(=O)nc-3n(C[C@H](O)[C@H](O)[C@H](O)CO)c2cc1C`, for which the inhibition is 6.59%.

Turning to `CCOC(=O)c1c(C)nn(-c2ncccc2NC(=O)CCC(=O)O)c1C`, the inhibition was 19.8% (active).

`Cc1ccc(C(=O)C2CCN(CC(=O)NCCC(C)C)CC2)cc1`: the inhibition is 4.25%.

As to `Nc1ncnc2c1ncn2[C@@H]1O[C@H](C(=O)N2CCCN(Cc3ccccc3F)CC2)[C@@H](O)[C@H]1O`, the inhibition was -1.61%.

As to `Cc1ccc(Cn2cc(COC(=O)N(C)Cc3ccccc3)nn2)cc1`, the inhibition is 2.24%.

For the compound `Cc1ccccc1NC(=O)COC(=O)c1ccc(Sc2ncn[nH]2)c([N+](=O)[O-])c1`, the inhibition was 0.99%.

`Cc1nc2ccc(C(=O)N3CCSCC3)cc2s1`: the inhibition is 80.7% (active).

As for `Cc1nc(-c2ccc(F)cc2)c(CC(=O)N(C)CC(=O)Nc2c(C)cccc2C)s1`, the inhibition was -6.4%.

Regarding `O=C(NCCC1=CCCCC1)C1CCN(S(=O)(=O)c2ccc(Cl)s2)CC1`, the inhibition is -2.35%.

For `Cc1cc(NS(=O)(=O)c2ccc(NC(=O)CSc3nnc(-c4ccc(C(C)(C)C)cc4)n3Cc3ccco3)cc2)nc(C)n1`, the inhibition was -2.29%.

On to `COP(=O)(O)CNC(=O)OCc1ccccc1`, for which the inhibition is 0.82%.

In the case of `CC(=O)Nc1cccc([N+](=O)[O-])c1`, the inhibition is 19.3% (active).

With `C=CCN(C(=O)[C@@H](CCCC)[C@@H](O)c1ccc(Cl)cc1)c1ccccc1`, the inhibition is -2.75%.

Consider `Oc1ccc(C2Nc3cccc4cccc(c34)N2)cc1`, for which the inhibition was 58.9% (active).

With `COc1cccc(N2CCN(CC(=O)N(C)Cc3ccc(F)cc3)CC2)c1`, the inhibition was 1.64%.

With `O=C(Nc1ccccc1)N1CCN(Cc2nc3ccccc3c(=O)[nH]2)CC1`, the inhibition is 12.6%.

In the case of `Cc1nc2cc(NCc3cccs3)ccc2n1C`, the inhibition was 82.8% (active).

On to `Cc1cc(C)n2ncc(C(=O)Nc3ccc4c(c3)OCCO4)c2n1`, for which the inhibition was 13.6%.

On to `Cc1cc(=O)[nH]c(SCC(=O)Nc2ccc(F)cc2F)n1`, for which the inhibition is -0.82%.

Regarding `COc1ccc(C2CC=C(C(=O)O)C(c3ccccc3F)N2S(=O)(=O)c2ccc(C)cc2)cc1OC` (stereo unspecified), the inhibition is -2.16%.

With `CCOC(=O)[C@@]12CCC3=C1N(CCC3)C(=O)[C@H](CC(=O)N1CCN(C(=O)c3ccco3)CC1)C2`, the inhibition was 8.17%.

For the compound `CCOc1ccc(NC(=O)CSc2nc3ccccc3c(=O)n2Cc2cccs2)cc1`, the inhibition is 0.33%.

As to `COC(=O)c1cccc(Cn2ccc3ccc(-c4ccc5ccn(C(=O)C6CCCCC6)c5c4)cc32)c1`, the inhibition was -4.45%.

Consider `Cc1cc(C)cc(C(=O)NCC(=O)OCC(=O)N2CCCCC2)c1`, for which the inhibition was 2%.

Turning to `O=C(N/N=C1\CCSC1)c1cc(Cl)ccc1O`, the inhibition is 8.12%.

For the compound `COc1ccc(CSc2nnc(SCC(=O)Nc3ccccc3C(F)(F)F)s2)cc1`, the inhibition is 2.74%.

Turning to `CCCCNC(=O)C1CCCN(S(=O)(=O)c2ccc(S(=O)(=O)NCC(C)C)cc2)C1` (stereo unspecified), the inhibition was -1.45%.

In the case of `Cc1c[nH]c2cccc(-c3ccc(Cl)cc3)c12`, the inhibition is 4.94%.

`C=CCN1C(=O)[C@@H](CC(=O)NCCCCc2ccccc2)[C@]2(C(=O)OCC)CCCCC/C=C/12`: the inhibition was -2.6%.

With `O=C(CSc1nnc(COc2ccccc2)n1Cc1ccco1)c1ccc2ccccc2c1`, the inhibition is -7.8%.

The values are drawn from PubChem BioAssay AID1053197 (The Scripps Research Institute Molecular Screening Center, 2014).
